Here are results for 13 compounds from PubChem BioAssay (NCI).

Among the test systems are DU-145 prostate; MALME-3M melanoma; MDA-MB-231 breast; RXF 393 renal; SF-268 CNS; SF-295 CNS; SF-539 CNS; UACC-257 melanoma; M14 melanoma.
Test in all cases: NCI-60 one-dose screen, 48 h (100 = growth as untreated, 0 = no growth, -100 = all killed)
Holding throughout (settings): 10 µM unless noted

SMILES strings stand for the structures. Compounds without any hit were thinned out: in the full panel of roughly 83,000, 20% have a hit.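 The test compound was applied at a single concentration to cells in 96-well plates for 48 hours, and percent growth was recorded.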 Unmarked numbers belong to inactive results. The source made the active and inactive calls. How the source made its calls: active means growth percent below 10; inactive means the rest.

On to `O=C(O)c1ccc2c(c1)C(=O)N(Cc1ccccc1)C2=O`, for which the growth with DU-145 prostate was 102%; in the assay on MALME-3M melanoma, 97.4%; with MDA-MB-231 breast, 101%; in the assay on RXF 393 renal, 103%; in the assay with SF-268 CNS, 98%; in the assay with SF-295 CNS it was 95%. The growth in the assay with SF-539 CNS is 103%; with UACC-257 melanoma it was 74.2%; in the assay with M14 melanoma, 100%.

With `OCc1cnc2ccccc2c1NC1CCCCCC1`, the growth was 97.7% in the assay on DU-145 prostate; 102% in the assay with MALME-3M melanoma; 81.3% with MDA-MB-231 breast; 103% with RXF 393 renal; 101% in the assay on SF-268 CNS; 86.4% with SF-295 CNS. The growth with SF-539 CNS is 102%; with UACC-257 melanoma, 94.5%; with M14 melanoma, 91.4%.

With `Cc1ccc(-n2nc3c(c(C#N)c2=O)CC(c2ccccc2[N+](=O)[O-])C([N+](=O)[O-])=C3O)cc1` (configuration not stated), the growth in the assay with DU-145 prostate is 79.8%; with MALME-3M melanoma, 79.5%; with MDA-MB-231 breast, 70.7%; with RXF 393 renal, 81.9%; in the assay with SF-268 CNS, 85.7%; in the assay with SF-295 CNS it was 105%. For the same compound, the growth with SF-539 CNS was 96.9%; with UACC-257 melanoma, 93.8%; with M14 melanoma it was 92.1%.

For the compound `Fc1ccc(-c2cn3c(nc4ccccc43)c(-c3ccccc3)n2)cc1`, the growth is 106% in the assay on DU-145 prostate; 107% in the assay on MALME-3M melanoma; 89.3% with MDA-MB-231 breast; 80.4% in the assay with RXF 393 renal; 90.1% in the assay with SF-268 CNS; 103% in the assay with SF-295 CNS. In addition, the growth in the assay with SF-539 CNS was 90.1%; in the assay with UACC-257 melanoma it was 101%; in the assay on M14 melanoma, 109%.

In the case of `O=[N+]([O-])c1ccc(N=Nc2cc(S(=O)(=O)O)c3cccc(S(=O)(=O)O)c3c2O)cc1`, the growth with DU-145 prostate is 132%; with MALME-3M melanoma, 84.5%; in the assay on MDA-MB-231 breast, 112%; with RXF 393 renal it was 121%; in the assay with SF-268 CNS, 115%; in the assay on SF-295 CNS, 125%. Further, the growth in the assay with SF-539 CNS is 104%; in the assay on UACC-257 melanoma it was 113%; with M14 melanoma it was 97.6%.

Turning to `Oc1cccc(CCc2ccc(Oc3cc(CCc4cccc(O)c4)cc(O)c3O)cc2)c1`, the growth in the assay with DU-145 prostate was 88.8%; with MALME-3M melanoma it was 110%; in the assay with MDA-MB-231 breast, 72.8%; in the assay with RXF 393 renal it was 81%; in the assay with SF-268 CNS it was 51.7%; in the assay on SF-295 CNS, 96.7%. In addition, the results for the growth in the assay with SF-539 CNS, in the assay with UACC-257 melanoma and with M14 melanoma were 73.9%, 95.6% and 81.2%, respectively.

For `O=C1Nc2ccc(F)cc2/C1=C\c1c(-c2ccccc2)nc2ccccn12`, the growth in the assay with DU-145 prostate is 86.5%; with MALME-3M melanoma it was 67.5%; in the assay with MDA-MB-231 breast, 73.4%; in the assay on RXF 393 renal, 50.8%; with SF-268 CNS it was 79.5%; with SF-295 CNS it was 57%. Further, the growth is 73.3% in the assay on SF-539 CNS, 90.7% in the assay on UACC-257 melanoma and 48.7% in the assay on M14 melanoma.

As for `COc1ccc(Cc2cnc(NC(=O)c3ccc4c(c3)OCCO4)s2)cc1`, the growth in the assay on DU-145 prostate is 14.9%; in the assay on MALME-3M melanoma it was 55.4%; in the assay on MDA-MB-231 breast, 37.1%; with RXF 393 renal it was 19.5%; in the assay with SF-268 CNS it was 34.8%; with SF-295 CNS, 10.5%. Moreover, the growth in the assay on SF-539 CNS is -1.94% (active); with UACC-257 melanoma, 46.4%; with M14 melanoma it was 15.6%.

Regarding `COc1cc(NC(=O)CSc2nc3ccc(C)cc3c(=O)n2Cc2ccccc2)cc(OC)c1OC`, the growth was 80.7% in the assay with DU-145 prostate; 49.8% in the assay on MALME-3M melanoma; 35.5% in the assay on MDA-MB-231 breast; 24.3% in the assay on RXF 393 renal; 69.1% with SF-268 CNS; 79.9% in the assay with SF-295 CNS. In addition, the growth with SF-539 CNS is 11.8%; with UACC-257 melanoma, 61.3%; with M14 melanoma it was 65.6%.

For the compound `O=C1/C=C/[C@@H](O)[C@@H]2C[C@@H](O)C[C@H]2/C=C/CCC[C@H](CCc2cccc3ccccc23)O1`, the growth with DU-145 prostate is 19%; in the assay with MALME-3M melanoma, -17.7% (active); in the assay with MDA-MB-231 breast, -41.2% (active); in the assay with RXF 393 renal, -30.9% (active); in the assay with SF-268 CNS it was 16.6%; in the assay with SF-295 CNS it was 7.76% (active). Besides, the growth is 21.7% in the assay with SF-539 CNS, 26.1% in the assay on UACC-257 melanoma and 5.14% (active) in the assay with M14 melanoma.

As for `O=C1c2ccccc2CCC12OC2c1cn(-c2ccccc2)nc1-c1ccc(Cl)cc1` (configuration not stated), the growth in the assay on DU-145 prostate is 111%; in the assay with MALME-3M melanoma, 105%; with MDA-MB-231 breast it was 91.9%; with RXF 393 renal, 93.1%; in the assay on SF-268 CNS, 93.1%; in the assay on SF-295 CNS, 71.9%. In addition, the values for the growth with SF-539 CNS, in the assay with UACC-257 melanoma and with M14 melanoma were 93.4%, 96.1% and 97.7%, respectively.

Regarding `CCN1C(=O)N(CC)C2Nn3c(s/c(=C\c4ccc(OC)cc4)c3=O)=NC21` (configuration not stated), the growth is 67.3% in the assay with DU-145 prostate; 54.1% with MALME-3M melanoma; 61.4% in the assay on MDA-MB-231 breast; 56.2% in the assay with RXF 393 renal; 63.1% in the assay on SF-268 CNS; 44.1% in the assay on SF-295 CNS. Besides, the results for the growth in the assay on SF-539 CNS, in the assay on UACC-257 melanoma and with M14 melanoma were 42.9%, 45% and 39.8%, respectively.

With `OCc1cnccc1NCCCOc1ccccc1`, the growth was 104% in the assay on DU-145 prostate; 104% with MALME-3M melanoma; 88.6% with MDA-MB-231 breast; 104% with RXF 393 renal; 101% with SF-268 CNS; 104% in the assay on SF-295 CNS. Also, the growth was 102% in the assay with SF-539 CNS, 100% in the assay with UACC-257 melanoma and 109% in the assay with M14 melanoma.
